{
  "source": "PubChem BioAssay AID743446",
  "about": "(Broad Institute, 2014)",
  "note": "Potency and affinity values are given separately. A number with no mark means an inactive call. How the calls were made is not given here.",
  "data": [
    {"assay": "viability loss in HEK293 cells – cell-based, plate reader, cherry-picked samples, cytotoxicity control, dose response (AID 743446)", "settings": "hits give low values; at 26 µM unless noted", "values": [
      {"compound": "COCCn1c(C)cc(C(=O)CSc2nnc3ccccn23)c1C", "max activity": "-15% [at 6 µM]"},
      {"compound": "CN1CCN(c2ccc(NC(=O)c3sc4ccccc4c3Cl)cc2)CC1", "max activity": "17.1% [at 0.1 µM]"},
      {"compound": "c1ccc(-c2cn3c4c(sc3n2)CCCC4)cc1", "max activity": "-19.5%"},
      {"compound": "Cc1cc(-c2ccccc2)n2ncc(-c3ccccc3)c2n1", "max activity": "19.9% [at 0.8 µM]"},
      {"compound": "COc1cc(NC(=O)c2cccc3c(-c4cnn(C)c4)coc23)cc(OC)c1OC", "max activity": "-34.1%"},
      {"compound": "CCOC(=O)c1cn2nc(N3CCCC3)ccc2n1", "max activity": "-7.31% [at 6 µM]"},
      {"compound": "Cc1ccc2nc(-c3ccc(Br)cc3)cn2c1", "max activity": "0% [setting not given]"},
      {"compound": "Nc1ccc(-c2nc3ccc(N)cc3s2)cc1", "max activity": "53.7%"},
      {"compound": "O=C(O)c1c2c(nc3ccccc13)/C(=C/c1ccc(O)cc1)CC2", "max activity": "22.6%"},
      {"compound": "CC(C)(C)c1ccc(C(=O)NCCOc2ccccc2F)cc1", "max activity": "23.5%"},
      {"compound": "CCOC(=O)Nc1ccc(N2CCOCC2)c(S(=O)(=O)Nc2ccc(Cl)cc2)c1", "max activity": "-19.3%"},
      {"compound": "COc1ccc(CCNC(=O)C2CCN(S(=O)(=O)c3ccc(Cl)cc3)CC2)cc1OC", "max activity": "-15% [at 0.05 µM]"},
      {"compound": "O=C(Nc1cc(S(=O)(=O)Nc2ccccc2Cl)ccc1O)c1ccc(F)cc1F", "max activity": "-13.9% [at 0.8 µM]"},
      {"compound": "Cc1ccc(S(=O)(=O)N2CCCc3nc(-c4ccc(F)cc4)ccc32)cc1", "max activity": "43.2% [at 12 µM]"},
      {"compound": "O=C(CSc1nc2ccccc2[nH]1)Nc1nc(-c2cccc(Br)c2)cs1", "max activity": "46.2% [at 1.6 µM]"}
    ]}
  ]
}
